Screening results (PubChem BioAssay)
In the library only some 2.5% were active in any assay of this set; here they are far more common.
ASK1 inh = ASK1 kinase inhibitors, primary screen, biochemical, AlphaScreen. 22,000 compounds, 0.99% hits. AlphaScreen MKK6 phosphorylation by ASK1, luminescence. AID 1159602, 2016. Mitogen-activated protein kinase kinase kinase 5 (Homo sapiens), Q99683. inhibition, % at 7.44 µM; in the data active means inhibition above about 35%;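 further: 0% = median of compound wells and 100% = no enzyme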
Target sequence (Q99683 whole entry, looked up): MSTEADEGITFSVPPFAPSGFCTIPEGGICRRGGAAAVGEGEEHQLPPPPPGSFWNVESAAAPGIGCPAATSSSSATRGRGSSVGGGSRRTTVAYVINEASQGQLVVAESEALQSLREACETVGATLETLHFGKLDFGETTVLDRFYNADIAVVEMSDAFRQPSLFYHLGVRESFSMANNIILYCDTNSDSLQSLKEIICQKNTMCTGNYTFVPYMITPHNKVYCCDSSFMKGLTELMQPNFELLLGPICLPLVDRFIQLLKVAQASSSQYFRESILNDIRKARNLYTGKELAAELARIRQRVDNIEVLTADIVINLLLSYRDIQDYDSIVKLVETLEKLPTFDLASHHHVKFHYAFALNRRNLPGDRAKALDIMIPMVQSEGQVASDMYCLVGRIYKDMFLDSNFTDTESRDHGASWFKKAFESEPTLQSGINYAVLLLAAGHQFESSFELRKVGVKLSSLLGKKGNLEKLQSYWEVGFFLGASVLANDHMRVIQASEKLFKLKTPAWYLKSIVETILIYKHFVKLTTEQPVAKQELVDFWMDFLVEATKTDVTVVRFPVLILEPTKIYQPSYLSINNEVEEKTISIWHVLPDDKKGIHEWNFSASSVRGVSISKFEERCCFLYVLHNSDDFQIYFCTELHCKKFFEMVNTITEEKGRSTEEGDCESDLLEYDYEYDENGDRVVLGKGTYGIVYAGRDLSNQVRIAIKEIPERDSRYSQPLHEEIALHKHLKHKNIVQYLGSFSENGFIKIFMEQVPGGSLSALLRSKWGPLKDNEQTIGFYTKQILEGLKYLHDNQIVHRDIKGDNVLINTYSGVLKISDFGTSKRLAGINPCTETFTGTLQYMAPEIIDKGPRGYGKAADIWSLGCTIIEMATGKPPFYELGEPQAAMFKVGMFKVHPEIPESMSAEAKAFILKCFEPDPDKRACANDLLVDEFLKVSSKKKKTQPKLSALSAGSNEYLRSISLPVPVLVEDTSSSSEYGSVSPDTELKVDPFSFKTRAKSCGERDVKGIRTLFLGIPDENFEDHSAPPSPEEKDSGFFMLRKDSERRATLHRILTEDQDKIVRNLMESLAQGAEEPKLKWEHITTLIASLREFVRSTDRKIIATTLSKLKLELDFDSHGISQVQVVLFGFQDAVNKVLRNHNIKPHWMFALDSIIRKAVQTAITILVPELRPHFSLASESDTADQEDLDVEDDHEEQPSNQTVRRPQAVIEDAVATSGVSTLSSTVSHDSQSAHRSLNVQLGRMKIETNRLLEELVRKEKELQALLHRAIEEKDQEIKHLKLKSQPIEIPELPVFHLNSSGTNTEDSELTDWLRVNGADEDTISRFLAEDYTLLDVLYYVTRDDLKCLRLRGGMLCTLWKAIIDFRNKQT
ULK1 inh = ULK1 kinase inhibitors, primary screen, biochemical, AlphaScreen | 30,000 compounds, 1.9% hits | Serine/threonine-protein kinase ULK1 (Homo sapiens), O75385 | inhibition, % at 5.96 µM | AID 1259251, 2017 | AlphaScreen Atg13 phosphorylation by ULK1, luminescence; in the data active means inhibition above about 43%;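 further: 0% = median of compound wells and 100% = no enzyme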
* marks the source's active call; other numbers are inactive results; / = not tested or not shown.

SMILES | ASK1 inh | ULK1 inh
O=C(Nc1ccc2[nH]ncc2c1)C1CCNCC1 | -2.0 | 55.9*
c1cn(-c2ccc(Nc3nccc(-c4cncc(N5CCOCC5)c4)n3)cc2)cn1 | -13.5 | 34.1
O=C(Nc1ccc2[nH]ncc2c1)C1CCNC1 (centres undefined) | -9.1 | 12.1
Cc1cnc(N2CCC(N3CCOCC3)CC2)nc1NCCOc1ccccc1 | -11.3 | -13.5
CC(=O)Nc1ccc(Nc2nc(Nc3ccc4ncccc4c3)nc3c2ncn3C(C)C)cc1 | -8.1 | 34.2
CC(N)(Cc1ccc(O)c(O)c1)C(=O)O (centres undefined) | / | 84.8*
COc1ccc2c(c1)CC(C(=O)Nc1ccc(-c3cn[nH]c3)cc1OC[C@@H]1CCCN1Cc1ccccc1)CO2 (some centres undefined) | 35.2 | -1.6
CNC(=O)c1ncccc1Nc1cc(Nc2ccc3c(c2)NC(=O)C3)ncc1C(F)(F)F | 8.9 | 4.1
CNC(=O)c1ccccc1Nc1cc(Nc2ccc3[nH]nc(C4=CCNCC4)c3c2)ncc1C(F)(F)F | -8.5 | -19.6
Nc1nc(Nc2ccccc2)cc(Nc2ccc(N3CCOCC3)cc2)n1 | 21.0 | 9.1
COc1cc(NC(=O)c2cccc(-n3cc(NC(=O)Nc4ccccc4)cn3)c2)cc(OC)c1OC | 5.2 | -33.5
FC(F)(F)c1ccc(Cn2cnc3c(NC4CC4)nc(NCc4cccnc4)nc32)cc1 | -4.1 | -15.9
Nc1nccc(-c2ccc3nc(C4COc5ccc(C(=O)N6CCOCC6)cc5C4)[nH]c3c2)n1 (centres undefined) | 19.2 | 0.1
CNC(=O)c1ncccc1Nc1cc(Nc2ccc3c(c2)CCC(=O)N3)ncc1C(F)(F)F | -5.9 | 47.5*
CC(=O)Nc1ccc(Nc2nc(Nc3ccncn3)nc3c2ncn3-c2ccccc2)cc1 | 5.4 | -48.9
COc1ccc(-c2nc(Nc3ccc(N4CCOCC4)cc3)c3ncn(C(C)C)c3n2)cn1 | 30.5 | 25.0
Cn1c(Nc2nc(NCc3nc4ccccc4[nH]3)c3ncn(C4CCCCC4)c3n2)nc2ccccc21 | 20.6 | 10.1
N[C@H]1CCC[C@H](C(=O)Nc2ccc3cnccc3c2)C1 | -2.0 | 75.0*
CCCNC(=O)c1ccnc(-c2c(C)nn(C)c2C)c1 | -15.1 | 0.7
c1ccc(CNc2nc(-c3ccc(N4CCOCC4)nc3)nc3c2ncn3-c2ccsc2)cc1 | -0.5 | -6.7
COc1cc2nc(Nc3cccc(N(C)C)c3)nc(NCCc3ccc(O)cc3)c2cc1OC | 26.0 | -9.3
Fc1cc(-c2nc(Nc3cccc(Cn4ccnc4)c3)ncc2F)cc(N2CCOCC2)c1 | 19.8 | 79.3*
COc1cc(-c2cn[nH]c2)ccc1NC(=O)[C@@H]1Cc2ccccc2C(=O)N1 | -1.4 | 1.0
Cc1ccc(-c2cncc(-c3cc(NCCN(C)C)nc(C)n3)c2)cc1 | / | -12.8
Cc1[nH]nc2ccc(Nc3nccc(-c4cncc(N5CCOCC5)c4)n3)cc12 | 7.1 | 48.6*
SMILES | ASK1 inh | ULK1 inh
CC(C)n1cnc2c(NCCc3ccccn3)nc(Nc3ccc(N4CCOCC4)cc3)nc21 | 12.1 | 14.7
CC(=O)Nc1ccc(Nc2nc(-c3ccc(N4CCOCC4)nc3)nc3c2ncn3C(C)C)cc1 | 10.3 | 43.8*
Cn1cnnc1-c1ccc(Nc2nccc(-c3cncc(N4CCOCC4)c3)n2)cc1 | 6.6 | 58.3*
O=S(=O)(NCc1ccccc1)c1ccc(-c2ncnc3[nH]ccc23)cc1 | 0.7 | 45.3*
COc1cc2nc(Nc3cnccn3)nc(Nc3ccc(N4CCOCC4)cc3)c2cc1OC | 9.7 | -14.3
CCCN1C[C@H]2CCC[C@]23OCCC=C3[C@H]1c1cccc(Cl)c1 | 3.2 | -1.9
OCC1CCCN1c1nc(Nc2ccc(N3CCOCC3)cc2)c2ncn(-c3ccsc3)c2n1 (centres undefined) | 16.2 | 10.6
Cc1ccc(-c2ncn(-c3ccc(Nc4nccc(-c5ccc(NS(C)(=O)=O)cc5)n4)cc3)n2)cn1 | 3.4 | 11.8
COc1ccc(CCNC(=O)c2cncc(Nc3cccnc3)c2)cc1 | 2.4 | 9.1
OCCNc1nc(NCCN2CCOCC2)nc2nc[nH]c12 | -14.3 | 6.5
Cc1cnc(Nc2cnccn2)nc1NCCc1ccc(O)cc1 | -0.5 | 0.7
O=C(NCCN1CCOCC1)c1cccc(-n2ncc3cc(Nc4ccccc4)c(N4CCOCC4)cc32)c1 | -28.6 | 65.3*
c1cn(Cc2ccc(Nc3nccc(-c4cncc(N5CCOCC5)c4)n3)cc2)cn1 | -3.7 | 60.4*
CC(C)n1cnc2c(NC3CCN(Cc4ccccc4)CC3)nc(Nc3ccncn3)nc21 | 12.5 | 14.8
Cc1cnc(-c2ccc(N3CCOCC3)nc2)nc1Nc1ccc(Oc2ccccc2)cc1 | 1.7 | -7.5
CC(=O)c1ccc(Nc2nccc(-c3ccc(NS(C)(=O)=O)cc3)n2)cc1 | -22.4 | 55.1*
CC(C)n1cnc2c(Nc3ccc(N4CCOCC4)cc3)nc(-c3ccc(C(N)=O)cc3)nc21 | 10.4 | 62.6*
CC(C)n1cnc2c(Nc3ccccc3)nc(NC3CCC(O)CC3)nc21 (centres undefined) | 2.0 | 55.9*
C[C@]12CC[C@@H]3c4ccc(O)cc4CC[C@H]3[C@@H]1CC[C@@H]2OC(=O)CCC1CCCC1 | / | 3.3
O=C(CCl)Nc1nc(-c2ccc(Br)cc2)cs1 | / | 44.6*
c1ccc(CN2CCC(Nc3cc(Nc4nccc5ccccc45)ncn3)CC2)cc1 | 1.5 | -2.5
O=C(Nc1ccc2nc(-c3ccco3)c(-c3ccco3)nc2c1)N1CCCC1 | / | 67.5*
CNS(=O)(=O)c1ccccc1Nc1cc(Nc2ccc3c(c2)CCC(=O)N3)ncc1C(F)(F)F | -40.4 | 90.1*
COc1cc(OC)nc(Sc2ccccc2/C=N/O)n1 | / | -24.8
COc1cccc(CNC(=O)Nc2ccc(-c3ncnc4[nH]ccc34)cc2)c1 | -6.7 | 16.3
SMILES | ASK1 inh | ULK1 inh
CC(C)n1cnc2c(Nc3ccc(N4CCOCC4)cc3)nc(-c3cccc(N)c3)nc21 | 4.4 | 25.5
COc1cc(Nc2nc(-c3ccc(N4CCOCC4)nc3)nc3nc[nH]c23)cc(OC)c1OC | 7.5 | -9.3
OCc1cnc(SCc2cccc3ccccc23)n1Cc1ccc2c(c1)OCO2 | / | -4.8
CCCC1(C(=O)OCC)OC1c1ccccc1 (centres undefined) | / | 3.9
c1ccc2c(c1)CC(c1cnc3cc(-c4cn[nH]c4)ccc3n1)CO2 (centres undefined) | -0.6 | -10.0
COc1ccc(CCNC(=O)c2cncc(-c3ccc(N4CCN(C)CC4)cc3)c2)cc1 | 8.9 | -8.1
NC(=O)c1ccccc1Nc1nc(Nc2ccc(F)cc2)ncc1Cl | -66.1 | 84.9*
Clc1cc(NC2CCN(Cc3ccccc3)CC2)ncn1 | -0.8 | -5.1
Cc1cnc(N2CCCC2CO)nc1NCc1ccccc1 (centres undefined) | -5.0 | 0.8
CCOC(=O)C(C)(N)Cc1ccc(O)c(O)c1 (centres undefined) | / | -13.3
CCCNc1cc(C)nc(-c2csc3ccccc23)n1 | 0.3 | -3.5
CC(C)n1cnc2c(NC3CCN(Cc4ccccc4)CC3)nc(N3CCc4ccccc4C3)nc21 | -1.8 | -17.7
CNS(=O)(=O)c1ccccc1Nc1cc(Nc2ccccc2S(=O)(=O)NC)c(C(F)(F)F)cn1 | 13.6 | -21.3
c1nc2nc(Nc3ccc(N4CCOCC4)cc3)nc(Nc3ccc(N4CCOCC4)cc3)c2[nH]1 | 19.8 | 14.1
Cc1cc(Nc2ccc(N3CCOCC3)cc2)nc(N2CCN(Cc3ccc4c(c3)OCO4)CC2)n1 | 42.5* | 0.2
COc1nc(NCCCN2CCCC2=O)nc(-c2cccc(N)c2)n1 | -6.5 | 1.9
c1cc(-n2cnc(N3CCOCC3)n2)ccc1Nc1ncc2ccc(-c3cn[nH]c3)cc2n1 | 6.9 | 74.5*
O=C(NC1CC1)c1ccc(-c2cccc(C(=O)NC3CC3)c2)cc1 | 11.7 | -2.3
Cc1cc(Nc2ccccc2)nc(N2CCN(Cc3ccc4c(c3)OCO4)CC2)n1 | 10.9 | -22.9
